About 83,000 compounds went through this panel and 20% of them were active in at least one assay; those are over-represented in the sample as a whole.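 The endpoint reported here, percent growth, reads 100 for growth as untreated, 0 for no net growth and -100 for all cells dead.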 The source made the active and inactive calls. How the source made its calls: active means growth percent below 10; inactive means the rest.
Assays:
Test in all cases: NCI-60 one-dose screen, 48 h (100 = growth as untreated, 0 = no growth, -100 = all killed)
Details in all cases: 10 µM unless noted
NCI-H23 lung = tested on: NCI-H23 lung
NCI-H226 lung = tested on: NCI-H226 lung
NCI-H322M lung = tested on: NCI-H322M lung
HOP-62 NSCLC = tested on: HOP-62 NSCLC
NCI-H460 lung = tested on: NCI-H460 lung
NCI-H522 lung = tested on: NCI-H522 lung
A549/ATCC NSCLC = tested on: A549/ATCC NSCLC
786-0 renal = tested on: 786-0 renal
COLO 205 colon = tested on: COLO 205 colon

Measured: growth

COc1cc2oc(-c3cccc(N)c3)cc(=O)c2c(OC)c1OC
inactive: NCI-H23 lung 110% | NCI-H226 lung 99.9% | NCI-H322M lung 102% | HOP-62 NSCLC 115% | NCI-H460 lung 106% | NCI-H522 lung 97.4% | A549/ATCC NSCLC 101% | 786-0 renal 94.1% | COLO 205 colon 126%

COc1cc(OC)c(S(N)(=O)=O)cc1C(=O)/C=C/c1ccc(Cl)cc1
active: NCI-H23 lung 6.85% | NCI-H226 lung -26% | HOP-62 NSCLC 9.71% | NCI-H460 lung -11.2% | NCI-H522 lung -6.47% | A549/ATCC NSCLC 6.83% | COLO 205 colon -30%
inactive: NCI-H322M lung 16.3% | 786-0 renal 13.8%

Cc1nn(-c2ccccc2)c2ncnc(N/N=C/c3cccc(O)c3)c12
inactive: NCI-H23 lung 61.3% | NCI-H226 lung 80.5% | NCI-H322M lung 73.1% | HOP-62 NSCLC 44.3% | NCI-H460 lung 15.7% | NCI-H522 lung 25.4% | A549/ATCC NSCLC 57.7% | 786-0 renal 66.7% | COLO 205 colon 57.1%

COc1ccc2[nH]cc(-c3csc4nc(-c5ccccc5)cn34)c2c1
inactive: NCI-H23 lung 30.8% | NCI-H226 lung 31.4% | NCI-H322M lung 64.6% | HOP-62 NSCLC 24.5% | A549/ATCC NSCLC 29.9% | 786-0 renal 51.6%
active: NCI-H460 lung 2.01% | NCI-H522 lung -34% | COLO 205 colon -32.6%

COc1ccc(CCN2C(=O)CSC2=S)cc1
inactive: NCI-H23 lung 103% | NCI-H226 lung 115% | NCI-H322M lung 99.4% | HOP-62 NSCLC 104% | NCI-H460 lung 103% | NCI-H522 lung 69.3% | A549/ATCC NSCLC 102% | 786-0 renal 87.3% | COLO 205 colon 117%

CC[C@]12C=CCN3CC[C@@]4(c5cc(NC(=O)COc6cc(O)c7c(=O)cc(-c8ccccc8)oc7c6)c(OC)cc5N(C)[C@H]4[C@@](O)(C(=O)OC)[C@@H]1OC(C)=O)[C@@H]32
active: NCI-H23 lung -92.9% | NCI-H226 lung -70.4% | NCI-H322M lung -51.8% | HOP-62 NSCLC -73.6% | NCI-H460 lung -57.7% | NCI-H522 lung -49.7% | A549/ATCC NSCLC -68.5% | 786-0 renal -59.9% | COLO 205 colon -81%

COc1cc2nc(Cl)nc(Nc3cccc(C4=Nc5c(N)nc(N)nc5NC(c5ccc(Cl)cc5)C4)c3)c2cc1OC (stereo unspecified)
inactive: NCI-H23 lung 87.8% | NCI-H226 lung 90.4% | NCI-H322M lung 86.3% | HOP-62 NSCLC 18% | NCI-H522 lung 34.6% | A549/ATCC NSCLC 37.2% | COLO 205 colon 21.5%
active: NCI-H460 lung 2.91% | 786-0 renal -52.1%

COCCNc1ccc2ncc(C#Cc3cncc(C(=O)Nc4ccc(CN5CCN(C)CC5)c(C(F)(F)F)c4)c3)n2n1
active: NCI-H23 lung -49.6% | NCI-H226 lung -45.9% | NCI-H322M lung -23% | HOP-62 NSCLC -48.3% | NCI-H460 lung -82.5% | NCI-H522 lung -76.3% | A549/ATCC NSCLC 3.12% | 786-0 renal -64.1% | COLO 205 colon -83.1%

O=C(Nc1nc2ccc([N+](=O)[O-])cc2s1)Nc1ccccc1Br
inactive: NCI-H226 lung 38.4% | NCI-H322M lung 27.6% | HOP-62 NSCLC 91.2% | NCI-H460 lung 27.4% | NCI-H522 lung 26.5% | A549/ATCC NSCLC 49.4% | 786-0 renal 70% | COLO 205 colon 55.3%
active: NCI-H23 lung 9.86%

c1cn2c(ccc3nc(-c4cn[nH]c4)c4c(c32)CCCC4)n1
inactive: NCI-H23 lung 69.2% | NCI-H226 lung 73.6% | NCI-H322M lung 75.8% | HOP-62 NSCLC 71.8% | NCI-H460 lung 43.9% | NCI-H522 lung 62.8% | A549/ATCC NSCLC 62.5% | 786-0 renal 55.3% | COLO 205 colon 95.5%

C#C[C@]1(O)CC[C@H]2[C@@H]3CC=C4c5sc(-c6ccc(C)cc6)nc5CC[C@]4(C)[C@H]3CC[C@@]21C
active: NCI-H460 lung -0.692% | 786-0 renal -52.5%
inactive: NCI-H23 lung 46.4% | NCI-H226 lung 99.3% | NCI-H322M lung 33% | HOP-62 NSCLC 23.2% | NCI-H522 lung 27.6% | A549/ATCC NSCLC 38.3% | COLO 205 colon 104%

COc1ccc(CCOc2cc3c(cc2OC)CCN(C(=O)NCc2cocn2)C3c2ccc(C)cc2C)cc1 (stereo unspecified)
active: HOP-62 NSCLC 8.99% | NCI-H460 lung 3.64% | NCI-H522 lung -41.2% | A549/ATCC NSCLC 7.81% | 786-0 renal 5.15% | COLO 205 colon -62%
inactive: NCI-H23 lung 11.4% | NCI-H226 lung 34.3% | NCI-H322M lung 46%

CCCn1cnc2c(c1=N)C(c1ccc(Cl)cc1)c1sc3c(C)cccc3c1O2 (stereo unspecified)
inactive: NCI-H23 lung 20.5% | NCI-H226 lung 62% | NCI-H322M lung 43.8% | HOP-62 NSCLC 44.2% | A549/ATCC NSCLC 29.1% | 786-0 renal 33.8%
active: NCI-H460 lung 9.41% | NCI-H522 lung -5.59% | COLO 205 colon 1.53%

CC1=N[C@@H]2CN(C(=O)OC(C)(C)C)C[C@@H]2n2c1cc1ccccc1c2=O
inactive: NCI-H23 lung 93.7% | NCI-H226 lung 99.5% | NCI-H322M lung 98.6% | HOP-62 NSCLC 97.9% | NCI-H460 lung 109% | NCI-H522 lung 98.6% | A549/ATCC NSCLC 103% | 786-0 renal 102% | COLO 205 colon 107%

N#Cc1ccccc1Cn1c2nc(=N)c3ccccc3c-2nc2ccccc21
inactive: NCI-H23 lung 52.4% | NCI-H226 lung 61.3% | NCI-H322M lung 66% | HOP-62 NSCLC 62.2% | NCI-H460 lung 22.1% | NCI-H522 lung 59.7% | A549/ATCC NSCLC 44.3% | 786-0 renal 80.3%
active: COLO 205 colon 3.63%

CCC(NC(c1cc2cccc3ccc4cccc1c4c32)c1nnnn1C(C)(C)C)C1CCCCC1 (stereo unspecified)
inactive: NCI-H23 lung 46.6% | NCI-H226 lung 75% | NCI-H322M lung 79.3% | HOP-62 NSCLC 69.7% | NCI-H460 lung 31.2% | NCI-H522 lung 60.1% | A549/ATCC NSCLC 69.7% | 786-0 renal 67.3% | COLO 205 colon 78.6%

CCc1cccc2c3c(sc12)C(c1ccc(OC)cc1)C(C#N)=C(/N=C/c1ccc(Cl)cc1)O3 (stereo unspecified)
active: NCI-H522 lung -40.4% | COLO 205 colon -18.9%
inactive: NCI-H23 lung 19.9% | NCI-H226 lung 41.2% | NCI-H322M lung 55.1% | HOP-62 NSCLC 33.8% | NCI-H460 lung 11.5% | A549/ATCC NSCLC 41.5% | 786-0 renal 39.3%

CCCn1cnc2c(c1=N)C(c1ccc(OC)cc1)c1sc3c(C)cccc3c1O2 (stereo unspecified)
active: NCI-H460 lung 6.21% | NCI-H522 lung -3.75% | COLO 205 colon 7.69%
inactive: NCI-H23 lung 23.1% | NCI-H226 lung 63.8% | NCI-H322M lung 45.3% | HOP-62 NSCLC 43.6% | A549/ATCC NSCLC 29.2% | 786-0 renal 31.1%

CCO/C=N/C1=C(C#N)C(c2ccc(OC)cc2)c2sc3c(C)cccc3c2O1 (stereo unspecified)
active: NCI-H460 lung 9.13% | NCI-H522 lung -3.87%
inactive: NCI-H23 lung 25.4% | NCI-H226 lung 57% | NCI-H322M lung 45.7% | HOP-62 NSCLC 40.8% | A549/ATCC NSCLC 27.3% | 786-0 renal 40.8% | COLO 205 colon 16.1%

NC(N)=Nc1ccc(Oc2cccc(Oc3ccc(Cl)c(C(F)(F)F)c3)c2)cn1
active: NCI-H23 lung -83.5% | NCI-H226 lung -73.4% | NCI-H322M lung -6.46% | HOP-62 NSCLC -56% | NCI-H460 lung -78.8% | NCI-H522 lung -67.9% | A549/ATCC NSCLC -67.1% | 786-0 renal -82% | COLO 205 colon -68.2%

CCO/C=N/C1=C(C#N)C(c2ccc(F)cc2)c2sc3c(CC)cccc3c2O1 (stereo unspecified)
inactive: NCI-H23 lung 28.3% | NCI-H226 lung 51.6% | NCI-H322M lung 42.6% | HOP-62 NSCLC 48.6% | A549/ATCC NSCLC 24.6% | 786-0 renal 26.3% | COLO 205 colon 12.6%
active: NCI-H460 lung 3.42% | NCI-H522 lung 8.86%

O=C1/C(=C/C=C/c2ccco2)SC(=S)N1c1ccccc1
inactive: NCI-H23 lung 70.7% | NCI-H226 lung 67.8% | NCI-H322M lung 87.2% | HOP-62 NSCLC 104% | NCI-H460 lung 91.2% | NCI-H522 lung 58% | A549/ATCC NSCLC 52.9% | 786-0 renal 71.1% | COLO 205 colon 83.2%

NC(N)=Nc1ccc(Nc2cccc(Nc3ccc(Cl)c(C(F)(F)F)c3)c2)cn1
active: NCI-H322M lung -6.68% | NCI-H460 lung -23.9% | NCI-H522 lung 8.21% | COLO 205 colon -25.1%
inactive: NCI-H23 lung 41.7% | NCI-H226 lung 24.4% | HOP-62 NSCLC 19.5% | A549/ATCC NSCLC 57% | 786-0 renal 72.6%

O=C(Cn1c(-c2ccccc2)nc2cc(Cl)c(Cl)cc21)N=Nc1c(O)[nH]c2ccc(Cl)cc12
inactive: NCI-H23 lung 68.7% | NCI-H226 lung 37.3% | NCI-H322M lung 94.6% | HOP-62 NSCLC 86.5% | NCI-H460 lung 65.8% | NCI-H522 lung 72.1% | A549/ATCC NSCLC 73.8% | 786-0 renal 96.2% | COLO 205 colon 66.6%

CN(C)CCN(C)c1ccc2ncc(C#Cc3cncc(C(=O)Nc4ccc(CN5CCN(C)CC5)c(C(F)(F)F)c4)c3)n2n1
inactive: NCI-H226 lung 64.3% | NCI-H322M lung 89% | HOP-62 NSCLC 33.6% | NCI-H522 lung 97% | 786-0 renal 90.9% | COLO 205 colon 25.1%
active: NCI-H23 lung -66.4% | NCI-H460 lung -76% | A549/ATCC NSCLC -40.5%

Cc1ccc(C2=Nn3c(nnc3-c3ccccc3)SC2)cc1
inactive: NCI-H23 lung 36.6% | NCI-H226 lung 61.2% | NCI-H322M lung 60.8% | HOP-62 NSCLC 27.5% | NCI-H460 lung 11.1% | A549/ATCC NSCLC 44.6% | 786-0 renal 46.8%
active: NCI-H522 lung -2.45% | COLO 205 colon 3.27%

Cc1ccc(S(=O)(=O)NCCNc2nc(Nc3ccc(N4CCN(C)CC4)cc3)nc3ccsc23)cc1
inactive: NCI-H23 lung 100% | NCI-H226 lung 104% | NCI-H322M lung 110% | HOP-62 NSCLC 112% | NCI-H460 lung 96.4% | NCI-H522 lung 109% | A549/ATCC NSCLC 93.8% | 786-0 renal 91.3% | COLO 205 colon 113%

COc1cc2nc(Cl)nc(Nc3cccc(C4=Nc5c(N)nc(N)nc5NC(c5ccccc5)C4)c3)c2cc1OC (stereo unspecified)
inactive: NCI-H23 lung 83.5% | NCI-H226 lung 86.9% | NCI-H322M lung 92.9% | HOP-62 NSCLC 39.6% | NCI-H460 lung 87.4% | NCI-H522 lung 76.5% | A549/ATCC NSCLC 87.5% | 786-0 renal 77.5% | COLO 205 colon 99.8%

O=C(CN1CCN(c2cc(=O)n(-c3ccccc3)c3ccccc23)CC1)Nc1cccc(C(F)(F)F)c1
inactive: NCI-H23 lung 55.5% | NCI-H226 lung 56.6% | NCI-H322M lung 82.4% | HOP-62 NSCLC 70.6% | NCI-H460 lung 57.9% | NCI-H522 lung 56.5% | A549/ATCC NSCLC 51.8% | 786-0 renal 80.5% | COLO 205 colon 68.5%

— PubChem BioAssay (NCI)
